From PubChem BioAssay (NCATS)
Results filed as inconclusive are left out. Calls of active or inactive are those of the source. Calls follow the shape of the dose curve; as a rule, active = well fitted inhibition curve with a large enough effect; inconclusive = small, poorly fitted or top-dose-only effect; inactive = flat fitted curve, though single readings scatter. Where a SMILES comes first, the peptide text is derived from it. [ ]: non-standard residue; d: D form. ξ: configuration not given here. ξPhe(βξ-Me) = CC(c1ccccc1)C(N)C(=O)O; GABA = NCCCC(=O)O

Tests used:
Assay in all cases: Cytotoxic Profiling of Annotated Libraries Using Quantitative High-Throughput Screening (AID 1296008); also: nearly all actives have a fitted effect of over 60% in size
Conditions in all cases: Five cell lines viability, CellTiter-Glo ATP luminescence, 48-72 h; max response: stronger effect = lower value
HEK293 = tested on: HEK293
Outline: (§1)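 Cytotoxicity was measured as CellTiter-Glo ATP luminescence, read after 10 min at room temperature. Compound treatment of the cells lasted 48 or 72 hr at 37 degrees Celsius in a qHTS format.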

HaCat = tested on: HaCat
Outline: as §1

KB-3-1 = tested on: KB-3-1
Outline: as §1

NIH3T3 = tested on: NIH3T3
Outline: as §1
% is scaled to controls: 0 for no effect and ±100 for the full control effect; potency is read from the fitted curve at half-maximal effect.

COc1ccc(/C=C/C(=O)O[C@H]2[C@H](O[C@H]3[C@@H]4C=CO[C@@H](O[C@@H]5O[C@H](CO)[C@@H](O)[C@H](O)[C@H]5O)[C@@H]4[C@@]4(CO)O[C@@H]34)O[C@@H](C)[C@H](O)[C@H]2OC(C)=O)cc1
inactive: max response (HEK293) -1.88% | max response (HaCat) 2.92% | max response (KB-3-1) 4.98% | max response (NIH3T3) -16.4%

CC(Nc1ncnc2nc[nH]c12)c1cc2cccc(Cl)c2c(=O)n1-c1ccccc1 (stereo unspecified)
active: Potency (HEK293) 18.4 µM | Potency (HaCat) 20.6 µM | Potency (NIH3T3) 13 µM
inactive: max response (KB-3-1) -11.3%

C/C=C1\[C@H](O[C@@H]2O[C@H](CO)[C@@H](O)[C@H](O)[C@H]2O)OC=C(C(=O)OC)[C@H]1CC(=O)O
inactive: max response (HEK293) 3.99% | max response (HaCat) -13.1% | max response (KB-3-1) -0.621% | max response (NIH3T3) -1.8%

C[C@@H]1CC[C@]2(C(=O)O)CC[C@]3(C)C(=CCC4[C@@]5(C)CC[C@H](O)C(C)(C)C5C(O)C[C@]43C)[C@@H]2[C@]1(C)O (stereo partly specified)
inactive: max response (HEK293) 4.01% | max response (HaCat) -8.55% | max response (KB-3-1) 7.38% | max response (NIH3T3) -6.6%

C=C[C@H]1[C@H](O[C@@H]2O[C@H](CO)[C@@H](O)[C@H](O)[C@H]2O)OC=C(C(=O)OC)[C@H]1C/C=C(/C=O)[C@@H]1C(C(=O)OC)=CO[C@@H](O[C@@H]2O[C@H](CO)[C@@H](O)[C@H](O)[C@H]2O)[C@@H]1C=C
inactive: max response (HEK293) -29.3% | max response (HaCat) -4.96% | max response (KB-3-1) 1.41% | max response (NIH3T3) 4.13%

CC1NC(=O)CCCNC(=O)C(Cc2c[nH]c3ccccc23)NC(=O)C(C)NC(=O)C(C(C)C)NC(=O)C(C(C)c2ccccc2)NC(=O)C(C(C)C)NC1=O (stereo not drawn) (cyclo([GABA]AV[ξPhe(βξ-Me)]VAW); configuration not given here)
inactive: max response (HEK293) -4.9% | max response (HaCat) -0.27% | max response (KB-3-1) -4.62% | max response (NIH3T3) -4.21%

[N-]=[N+]=N[C@]1(CO)O[C@@H](n2ccc(=O)[nH]c2=O)[C@@H](O)[C@@H]1O
inactive: max response (HEK293) -4.49% | max response (HaCat) 4.64% | outcome (KB-3-1) | max response (NIH3T3) -4.26%

CC(C)(O)c1ccc2c(c1)C(O)C[C@H]1[C@](C)(C(=O)O)CCC[C@]21C (stereo partly specified)
inactive: max response (HEK293) 0.619% | max response (HaCat) -7.52% | outcome (KB-3-1) | max response (NIH3T3) 4.86%

C[C@]12C=C[C@@]3(CCC4[C@](C)(CO)CCC[C@@]4(C)C3CC1)C2 (stereo partly specified)
inactive: max response (HEK293) -17.4% | max response (HaCat) -20.7% | max response (KB-3-1) 4.11% | max response (NIH3T3) -6.89%

CC(=O)O[C@@H]1[C@@H](CO)O[C@@](CO)(O[C@H]2O[C@H](COC(=O)/C=C/c3ccccc3)[C@@H](O)[C@H](O)[C@H]2O)[C@H]1O
inactive: max response (HEK293) 0.799% | max response (HaCat) -9.37% | outcome (KB-3-1) | max response (NIH3T3) 1.35%

CC(=O)OC1C(O)CC2(C)C(CCC(C)C23Cc2c(O)cc(CO)c(C=O)c2O3)C1(C)C (stereo unspecified)
inactive: max response (HEK293) -11.5% | max response (HaCat) -3.73% | max response (KB-3-1) 6.45% | outcome (NIH3T3)

COC1C(=O)CCC2(CO2)C1(O)C1(C)OC1CC=C(C)C (stereo unspecified)
inactive: max response (HEK293) -34.7% | max response (HaCat) -2.7% | max response (KB-3-1) 6.79% | max response (NIH3T3) -14.1%

C[C@@H]1O[C@@H](O[C@H]2[C@H](O)[C@@H](O)[C@H](OC3CCC4(C)C5CCC(C)(C(CO)OC6OC(CO)C(O)C(O)C6O)CC5=CCC4C3(C)C)O[C@@H]2CO)[C@H](O)[C@H](O)[C@H]1O (stereo partly specified)
inactive: max response (HEK293) 4.31% | max response (HaCat) -0.0812% | max response (KB-3-1) 0.989% | max response (NIH3T3) 3.8%

COc1ccc(/C=C\C(=O)O)c(O[C@@H]2O[C@H](CO)[C@@H](O)[C@H](O)[C@H]2O)c1
inactive: max response (HEK293) -0.642% | max response (HaCat) -1.35% | outcome (KB-3-1) | max response (NIH3T3) 0.681%

C/C(=C/CO)CC[C@@H]1[C@@](C)(O)CCC2C(C)(C)CCC[C@]21C (stereo partly specified)
inactive: max response (HEK293) 4.02% | max response (HaCat) 0.603% | max response (KB-3-1) 5.46% | max response (NIH3T3) -10.9%

CC(=O)OC1C[C@@]2(C)[C@@H](CC[C@@H](C)[C@]23Cc2c(O)cc4c(c2O3)CNC4=O)C(C)(C)[C@@H]1O (stereo partly specified)
inactive: max response (HEK293) 1.75% | max response (HaCat) 4.03% | outcome (KB-3-1) | max response (NIH3T3) 1.15%

CN(c1ccccc1CNc1nc(Nc2ccc3c(c2)CC(=O)N3)ncc1C(F)(F)F)S(C)(=O)=O
active: Potency (HEK293) 2.31 µM | Potency (HaCat) 8.2 µM | Potency (KB-3-1) 6.51 µM | Potency (NIH3T3) 5.8 µM

O=C(OCC1=CC(O)C2C=CO[C@@H](O[C@@H]3O[C@H](CO)[C@@H](O)[C@H](O)[C@H]3O)C12)c1ccccc1 (stereo partly specified)
inactive: max response (HEK293) -4.16% | max response (HaCat) 1.81% | max response (KB-3-1) 2.99% | max response (NIH3T3) 1.21%

C[C@@H]1CCC2C(C)(C)[C@H](O)CC[C@]2(C)[C@@]12Cc1c(O)cc3c(c1O2)CNC3=O (stereo partly specified)
inactive: max response (HEK293) -94.6% | max response (HaCat) -68.6% | max response (KB-3-1) 9.73% | max response (NIH3T3) -63%
